Data from the supplement of paper PMC13380429.
Counter-ions that a name gives are not always drawn. A number with no mark means an inactive call.

Test system: Vero E6 infected with SARS-CoV-2
Experiment: inhibition of SARS-CoV-2 cytopathic effect; higher = more antiviral protection, active = above 15
Conditions: 48 h

Structure (SMILES) | inhibition of SARS-CoV-2 cytopathic effect (1 nM) | inhibition of SARS-CoV-2 cytopathic effect (8.33 nM) | inhibition of SARS-CoV-2 cytopathic effect (100 nM) | inhibition of SARS-CoV-2 cytopathic effect (833.33 nM) | inhibition of SARS-CoV-2 cytopathic effect (10000 nM)
CN(C)C(=O)COC(=O)Cc1ccc(OC(=O)c2ccc(NC(=N)N)cc2)cc1 [Camostat mesylate] | 0.94% | -0.39% | -0.94% | 1.08% | -0.11%
CCCCOC(=O)c1ccccc1Nc1cccc(C(F)(F)F)c1 [ufenamate] | 2.83% | 2.78% | 0.41% | 1.79% | 0.16%
C[Se]C[C@H](N)C(=O)O [Se-methylselenocysteine] | 2.05% | 1.18% | 0.23% | 0.93% | 1.8%
CC(C)(Cc1ccc2ccccc2c1)NC[C@@H](O)COc1cccc(Cl)c1C#N | -1.61% | 0.41% | 0.1% | 2.49% | 62.5% (active)
CCSc1ccc2c(c1)N(CCCN1CCN(C)CC1)c1ccccc1S2 [thiethylperazine] | -3.78% | -1.48% | -1.97% | -4.23% | 22.5% (active)
CC(C)=CC[C@@H](O)C1=CC(=O)c2c(O)ccc(O)c2C1=O [Shikonin] | 0.59% | 0.65% | 0.38% | 3.65% | 2.04%
O=C(/C=C/C=C/c1ccc2c(c1)OCO2)N1CCCCC1 [piperine] | -1.58% | -1.88% | -3.68% | -2.45% | 5.15%
NC(=O)CN1CC[C@@H](NC(=O)[C@@H]2CCCN2)C1=O | 1.05% | -1.41% | 0.01% | 0.9% | 0.65%
O=C1c2cccnc2OC[C@@H]2CCCN12 | 0.83% | 1.33% | 0.65% | 0.64% | -2.21%
CCn1c(-c2nonc2N)nc2c(C#CC(C)(C)O)ncc(OC[C@H]3CCCNC3)c21 | 2.55% | 4.66% | 3.53% | 5.33% | 4.74%
CCN(CC)C(=O)/C(C#N)=C/c1cc(O)c(O)c([N+](=O)[O-])c1 [entacapone] | -0.37% | -1.7% | -1.61% | -2.41% | -0.4%
C/C(=N\NC(=N)N)c1cc(NC(=O)CCCCCCCCC(=O)Nc2cc(/C(C)=N/NC(=N)N)cc(/C(C)=N/NC(=N)N)c2)cc(/C(C)=N/NC(=N)N)c1 [semapimod] | 1.18% | 2.42% | 5.39% | 7.62% | 7.5%
CC(C)(N)Cc1ccccc1 [phentermine] | 2.16% | 1.33% | 2.37% | 3.73% | 1.23%
Nc1cccc(CNC(=O)c2ccc(Oc3ccc(OCc4cccc(F)c4)cc3)nc2)c1 | -2.39% | -0.37% | 0.75% | 0.65% | -2.15%
O=C1NC(=O)C(c2cnc3ccccn23)=C1c1cn2c3c(cc(F)cc13)CN(C(=O)N1CCCCC1)CC2 | 0.79% | 7.15% | 14.4% | 16% (active) | 14.8%
Cc1ccc(NC(=O)c2cccc(N(C)C)c2)cc1NC(=O)c1ccc(O)cc1 | -3.41% | -1.26% | 6.65% | 1.14% | 6.69%
Cc1ccc(C(=O)N(CCCN)[C@@H](c2nc3cc(Cl)ccc3c(=O)n2Cc2ccccc2)C(C)C)cc1 [ispinesib] | 0.51% | -1.24% | -2% | -2.99% | -4.72%
CCOC(=O)c1ccc(OCCC2CCN(c3ccc(C)nn3)CC2)cc1 [pirodavir] | 2.32% | 1.72% | 0.34% | 1.49% | -2.18%
COC(c1ccccc1)(c1ccccc1)[C@H](Oc1nc(C)cc(C)n1)C(=O)O [ambrisentan] | -4.05% | -0.7% | -1.38% | -0.18% | -3.02%

Structure (SMILES) | inhibition of SARS-CoV-2 cytopathic effect (1 nM) | inhibition of SARS-CoV-2 cytopathic effect (8.33 nM) | inhibition of SARS-CoV-2 cytopathic effect (100 nM) | inhibition of SARS-CoV-2 cytopathic effect (833.33 nM) | inhibition of SARS-CoV-2 cytopathic effect (10000 nM)
COc1cc(C(=O)NCC2(N(C)C)CCCC2)cc(OC)c1OCc1ccccc1 | 0.5% | 4.04% | 5.81% | -2.21% | -8%
CO[C@H]1/C=C/O[C@@]2(C)Oc3c(C)c(O)c4c(O)c(c(/C=N/N5CCN(C6CCCC6)CC5)c(O)c4c3C2=O)NC(=O)/C(C)=C\C=C\[C@H](C)[C@H](O)[C@@H](C)[C@@H](O)[C@@H](C)[C@H](OC(C)=O)[C@@H]1C [rifapentine] | -8.98% | -0.78% | -1.42% | 1.06% | 1.47%
c1ccc(-c2ccc(C(c3ccccc3)n3ccnc3)cc2)cc1 (stereo not given) [bifonazole] | 3.05% | 3.28% | 4.39% | -11.6% | 15.4% (active)
C=CC[C@]1(O)CC[C@H]2[C@@H]3CCC4=CCCC[C@@H]4[C@H]3CC[C@@]21C [allylestrenol] | -1.01% | -2.16% | 1.52% | 1.07% | 1.75%
O=C(Oc1ccc([N+](=O)[O-])cc1)N1CCC(C(O)(c2ccc3c(c2)OCO3)c2ccc3c(c2)OCO3)CC1 | 0.7% | 6.75% | 2.26% | 1.03% | 1.62%
C[C@H](/C=C/[C@H](C)C(C)(C)O)[C@H]1CC[C@H]2/C(=C/C=C3C[C@@H](O)C[C@H](O)C3)CCC[C@]12C [paricalcitol] | 0.83% | 3.37% | -0.2% | 1.21% | -0.81%
Nc1ccc(S(=O)(=O)Nc2ccc(Cl)nn2)cc1 [sulfachlorpyridazine] | 0.57% | -0.21% | 1.77% | -1.32% | 0.69%
O=C(O)CC[C@H]1CC[C@@](c2cc(F)ccc2F)(S(=O)(=O)c2ccc(Cl)cc2)CC1 | -2.65% | -0.66% | -4.1% | -7.63% | -8.12%
CN(c1ncccc1CNc1nc(Nc2ccc3c(c2)CC(=O)N3)ncc1C(F)(F)F)S(C)(=O)=O | 0.16% | 0.22% | -1.3% | -2.48% | -3.05%
Cc1cc(O)c2c(c1)C(=O)c1cc(O)cc(O)c1C2=O [emodin] | -1.74% | 0.93% | -1.79% | 1.29% | 2.24%
CCOC(=O)CCC(=O)O[C@H]1[C@H](O[C@@H]2[C@@H](C)[C@H](O[C@H]3C[C@@](C)(OC)[C@@H](O)[C@H](C)O3)[C@@H](C)C(=O)O[C@H](CC)[C@@](C)(O)[C@H](O)[C@@H](C)C(=O)[C@H](C)C[C@@]2(C)O)O[C@H](C)C[C@@H]1N(C)C [erythromycin-ethylsuccinate] | 0.01% | 0.11% | 0.57% | 0.29% | -0.24%
CCN1C(=O)CNc2ncc(-c3ccc(-c4nc[nH]n4)nc3C)nc21 | 2.11% | 2.76% | 2.06% | 2.77% | -4.67%
Cc1ccccc1N1CCN(S(=O)(=O)C[C@]23CC[C@H](C[C@@H]2NC(=O)[C@@H](N)CCS(C)(=O)=O)C3(C)C)CC1 | 0.06% | 2.09% | 2.92% | 1.11% | 0.11%
CCN1CCN(Cc2ccc(-c3cc4c(N[C@H](C)c5ccccc5)ncnc4[nH]3)cc2)CC1 | 1.55% | 0.57% | -1.71% | -10.4% | -16%
O=C1NCN(c2ccccc2)C12CCN(CC1COc3ccccc3O1)CC2 (stereo not given) [spiroxatrine] | -0.76% | 0.74% | 1.03% | 0.28% | 0.38%
CC(C)Nc1cccnc1N1CCN(C(=O)c2cc3cc(NS(C)(=O)=O)ccc3[nH]2)CC1 [delavirdine] | -1.49% | -0.85% | 1.56% | 1.65% | 2.87%
Cc1cncc(CN2CCC(=C3c4ccc(Cl)cc4CCc4cccnc43)CC2)c1 [rupatadine] | -0.79% | -0.26% | 2.27% | 2.5% | -9.2%
CCN(CCNC(=O)Nc1ccccc1Br)c1cccc(C)c1 | -0.09% | 2.65% | -0.41% | -0.7% | 0.98%
CCN(CC)CCOC(=O)C(Cc1cccc2ccccc12)CC1CCCO1 (mixture of isomers) [naftidrofuryl] | 0.67% | -0.29% | 2.4% | 1.45% | -1.13%
